The values below come from article PMC12820563, “FoxP3 forms a head-to-head dimer in vivo and stabilizes its multimerization on adjacent microsatellites”.

Over roughly 16,000 sequences, “rpm ratio (pull-down/input)” has its median near 0.5; the highest 2% begin near 5.5. The full list was thinned out, with the highest values kept by preference.

The assay deals with T1, MBP-FoxP3dN (Mus musculus, UniProt Q99JB6 188-423).
T1 sequence: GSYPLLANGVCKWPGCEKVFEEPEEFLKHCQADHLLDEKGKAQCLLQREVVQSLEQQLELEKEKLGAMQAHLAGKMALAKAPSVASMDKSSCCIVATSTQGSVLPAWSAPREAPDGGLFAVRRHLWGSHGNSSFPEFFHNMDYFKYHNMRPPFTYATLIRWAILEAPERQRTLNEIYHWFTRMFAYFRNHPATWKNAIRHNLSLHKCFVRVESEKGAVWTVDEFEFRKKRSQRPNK
Description: PD-seq (MBP pull-down with sequencing); 20 mM Tris-HCl pH 7.5, 100 mM NaCl, 1.5 mM MgCl2, 0.4 uM protein, 0.1 uM dsDNA library, 30 min, room temperature, amylose pull-down; high values mean tight binding. To be noted: protein: recombinant; tags: His6-MBP; chain copies: 2; dsDNA, one strand shown. In outline: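 E. coli-expressed mouse FoxP3 or FoxP1 fragment, N-terminus removed and tagged with His6-MBP, was used at 0.4 µM against 0.1 µM of a Klenow-filled degenerate double-stranded DNA library. After 30 min at room temperature in Tris pH 7.5 buffer with NaCl and MgCl2, complexes were pulled down on amylose resin and washed three times. Binding is pull-down over input reads-per-million enrichment from pooled replicates of the proteinase K-released, PCR-barcoded, Illumina-sequenced DNA.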
For the sequence “GATGATTGTTCTCCCAGCTGATGAATTGGGTCATTCGAGTAAACAAATTTTCCTAATCTTTCTGTTCAAGCGCCATCTAC”, the binding signal is 0.64 RPM ratio (pull-down/input).
For “GATGATTGTTCTCCCAGCTGATGAATTCTGTATGTCGAGTAAACAAATTTTCCTAATCTTTCTGTTCAAGCGCCATCTAC” the value was 4.95 RPM ratio (pull-down/input).
Under “GATGATTGTTCTCCCAGCTGATGAATTATACCCATCGAGTAAACAAATTTTCCTAATCTTTCTGTTCAAGCGCCATCTAC” stands 0.433 RPM ratio (pull-down/input).
Under “GATGATTGTTCTCCCAGCTGATGAATTCGCGGAGTCGAGTAAACAAATTTTCCTAATCTTTCTGTTCAAGCGCCATCTAC” stands 0.23 RPM ratio (pull-down/input); under “GATGATTGTTCTCCCAGCTGATGAATTCGAGACATCGAGTAAACAAATTTTCCTAATCTTTCTGTTCAAGCGCCATCTAC”, 0.446 RPM ratio (pull-down/input).
“GATGATTGTTCTCCCAGCTGATGAATTATGCCTATCGAGTAAACAAATTTTCCTAATCTTTCTGTTCAAGCGCCATCTAC”: the binding signal was 2.91 RPM ratio (pull-down/input).
Regarding “GATGATTGTTCTCCCAGCTGATGAATTTTGTTTCTCGAGTAAACAAATTTTCCTAATCTTTCTGTTCAAGCGCCATCTAC”, the binding signal is 5.54 RPM ratio (pull-down/input).
Regarding “GATGATTGTTCTCCCAGCTGATGAATTTTCTCGCTCGAGTAAACAAATTTTCCTAATCTTTCTGTTCAAGCGCCATCTAC”, the binding signal was 0.241 RPM ratio (pull-down/input).
As to “GATGATTGTTCTCCCAGCTGATGAATTGTGCACCTCGAGTAAACAAATTTTCCTAATCTTTCTGTTCAAGCGCCATCTAC”, the binding signal is 2.92 RPM ratio (pull-down/input).
Under “GATGATTGTTCTCCCAGCTGATGAATTCCCTGTGTCGAGTAAACAAATTTTCCTAATCTTTCTGTTCAAGCGCCATCTAC” stands 0.347 RPM ratio (pull-down/input).
For “GATGATTGTTCTCCCAGCTGATGAATTAAATTTCTCGAGTAAACAAATTTTCCTAATCTTTCTGTTCAAGCGCCATCTAC” the value was 0.664 RPM ratio (pull-down/input); for “GATGATTGTTCTCCCAGCTGATGAATTGTGGCTGTCGAGTAAACAAATTTTCCTAATCTTTCTGTTCAAGCGCCATCTAC”, 1.13 RPM ratio (pull-down/input).
Turning to “GATGATTGTTCTCCCAGCTGATGAATTCGTGCAATCGAGTAAACAAATTTTCCTAATCTTTCTGTTCAAGCGCCATCTAC”, the binding signal was 3.15 RPM ratio (pull-down/input).
“GATGATTGTTCTCCCAGCTGATGAATTACGCTGTTCGAGTAAACAAATTTTCCTAATCTTTCTGTTCAAGCGCCATCTAC”: the binding signal was 1.09 RPM ratio (pull-down/input).
Under “GATGATTGTTCTCCCAGCTGATGAATTGGGAAGGTCGAGTAAACAAATTTTCCTAATCTTTCTGTTCAAGCGCCATCTAC” stands 0.234 RPM ratio (pull-down/input); under “GATGATTGTTCTCCCAGCTGATGAATTTATTTTCTCGAGTAAACAAATTTTCCTAATCTTTCTGTTCAAGCGCCATCTAC”, 5.54 RPM ratio (pull-down/input).
For the sequence “GATGATTGTTCTCCCAGCTGATGAATTAGAGATCTCGAGTAAACAAATTTTCCTAATCTTTCTGTTCAAGCGCCATCTAC”, the binding signal is 0.32 RPM ratio (pull-down/input).
Under “GATGATTGTTCTCCCAGCTGATGAATTTTGTTGATCGAGTAAACAAATTTTCCTAATCTTTCTGTTCAAGCGCCATCTAC” stands 7.34 RPM ratio (pull-down/input); under “GATGATTGTTCTCCCAGCTGATGAATTGATCAAGTCGAGTAAACAAATTTTCCTAATCTTTCTGTTCAAGCGCCATCTAC”, 0.245 RPM ratio (pull-down/input); under “GATGATTGTTCTCCCAGCTGATGAATTACGGCCATCGAGTAAACAAATTTTCCTAATCTTTCTGTTCAAGCGCCATCTAC”, 1.15 RPM ratio (pull-down/input).
Turning to “GATGATTGTTCTCCCAGCTGATGAATTTGGCATTTCGAGTAAACAAATTTTCCTAATCTTTCTGTTCAAGCGCCATCTAC”, the binding signal is 6.16 RPM ratio (pull-down/input).
For “GATGATTGTTCTCCCAGCTGATGAATTCTCAGCTTCGAGTAAACAAATTTTCCTAATCTTTCTGTTCAAGCGCCATCTAC” the value was 0.293 RPM ratio (pull-down/input); for “GATGATTGTTCTCCCAGCTGATGAATTTGCCATTTCGAGTAAACAAATTTTCCTAATCTTTCTGTTCAAGCGCCATCTAC”, 2.91 RPM ratio (pull-down/input).
As to “GATGATTGTTCTCCCAGCTGATGAATTTTTTACTTCGAGTAAACAAATTTTCCTAATCTTTCTGTTCAAGCGCCATCTAC”, the binding signal was 0.261 RPM ratio (pull-down/input).
Under “GATGATTGTTCTCCCAGCTGATGAATTTATTTTATCGAGTAAACAAATTTTCCTAATCTTTCTGTTCAAGCGCCATCTAC” stands 3.67 RPM ratio (pull-down/input); under “GATGATTGTTCTCCCAGCTGATGAATTCAGCATCTCGAGTAAACAAATTTTCCTAATCTTTCTGTTCAAGCGCCATCTAC”, 6.49 RPM ratio (pull-down/input).
As to “GATGATTGTTCTCCCAGCTGATGAATTTGCTTACTCGAGTAAACAAATTTTCCTAATCTTTCTGTTCAAGCGCCATCTAC”, the binding signal was 6.78 RPM ratio (pull-down/input).
For “GATGATTGTTCTCCCAGCTGATGAATTTGCTGTGTCGAGTAAACAAATTTTCCTAATCTTTCTGTTCAAGCGCCATCTAC” the value was 6.29 RPM ratio (pull-down/input).
For “GATGATTGTTCTCCCAGCTGATGAATTGAGTACTTCGAGTAAACAAATTTTCCTAATCTTTCTGTTCAAGCGCCATCTAC” the value was 0.524 RPM ratio (pull-down/input); for “GATGATTGTTCTCCCAGCTGATGAATTTCATTGGTCGAGTAAACAAATTTTCCTAATCTTTCTGTTCAAGCGCCATCTAC”, 1.11 RPM ratio (pull-down/input).
Under “GATGATTGTTCTCCCAGCTGATGAATTTACTGGCTCGAGTAAACAAATTTTCCTAATCTTTCTGTTCAAGCGCCATCTAC” stands 0.472 RPM ratio (pull-down/input).
